CtBP-E1A inh: blocks the CtBP interaction with E1A | AlphaScreen GST-E1A/His-CtBP binding, 1536-well; active compounds read low | activity change, % (test concentration not listed) | 340,000 compounds, 0.49% hits | AID 651724
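Steps: dispense buffer (Tris pH 8.0, NaCl 300 mM, TCEP 1 mM, BSA, Tween 20); add 5X protein mix (GST-E1A, His-CtBP, 125 nM each); pin 23 nL compound; 2 h at 37 °C, dark; add 5X beads (50 ug/mL); 1 h; read.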
MBNL1 CUG block: inhibitors of human MBNL1 binding to CUG repeat RNA; Potency, µM (doses to about 57.5 µM), for inactives: top-dose activity change, negative = inhibition, actives largely listed as inhibitors; TR-FRET MBNL1-His/biotin-(CUG)12 binding, 665/545 ratio; 280,000 compounds, 0.036% hits; AID 2675; active = well fitted inhibition curve with a large enough effect in the signal ratio, with a control signal flat, not every such curve was filed as active; inconclusive = small, poorly fitted or top-dose-only effect, or effect the other way, or a change in a side signal; inactive = no such curve, though single readings can be large or run the other way; the % refers to the signal ratio; also: potency is read from the fitted curve at half-maximal effect
Target sequence (Q9NR56 whole entry, looked up): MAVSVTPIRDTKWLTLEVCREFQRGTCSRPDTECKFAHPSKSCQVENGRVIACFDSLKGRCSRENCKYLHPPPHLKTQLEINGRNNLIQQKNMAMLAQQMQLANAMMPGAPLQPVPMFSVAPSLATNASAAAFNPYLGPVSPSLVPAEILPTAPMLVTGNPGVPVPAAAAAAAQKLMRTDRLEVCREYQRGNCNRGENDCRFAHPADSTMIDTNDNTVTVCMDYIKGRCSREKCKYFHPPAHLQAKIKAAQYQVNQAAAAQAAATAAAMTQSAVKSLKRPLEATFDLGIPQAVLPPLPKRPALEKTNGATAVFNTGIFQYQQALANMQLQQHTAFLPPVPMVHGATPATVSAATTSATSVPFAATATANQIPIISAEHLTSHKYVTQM
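Compounds (final 92 nM to 58 uM) are added to His-tagged MBNL1 and biotin-(CUG)12, then terbium anti-His antibody and streptavidin-XL665 (5 nM final). After 60 min at room temperature, the 665/545 nm ratio is read.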
Six1-Eya2 inh: blocks human Six1 binding to Eya2 | Q15475+O00167 | AlphaScreen GST-Six1/His-Eya2 binding, biochemical; active compounds read low | activity change, % (test concentration not listed) | 360,000 compounds, 0.56% hits | AID 651725
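GST-Six1 + His-Eya2 (5X stock: 250/500 nM); Tris pH 8.0, 300 mM NaCl, 0.05% BSA, 0.02% Tween 20; GSH donor/Ni acceptor beads; 1 h 37 °C dark; AlphaScreen readout.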
PKM2 activator: PKM2 (human) enzyme activation | 260,000 compounds, 0.34% hits | P14618 | Potency, µM (highest dose often 57.5 µM), without a hit: top-dose activation, usual class: activators | purified PKM2, Kinase-Glo ATP luminescence, activation; response scale: 0% is enzyme alone, no compound | AID 1631; active = well fitted activation curve with a large enough effect; inconclusive = small, poorly fitted or top-dose-only effect; inactive = no such curve, though single readings can be large or run the other way; also: potency is read from the fitted curve at half-maximal effect; nearly all actives have a fitted effect of over 55% in size
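Purified hPK-M2 (>95%) run at intermediate activity with 0.1 mM ADP and 0.5 mM PEP in 50 mM imidazole pH 7.2, KCl, MgCl2; 1 h room temperature. ATP formed read by Kinase-Glo luminescence; normalized to uninhibited and no-enzyme controls.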
Active calls of the source: *; ? = inconclusive; nt = no result given; [ ] = dose if it differs, or a comment. Most compounds without a hit are left out; they make up all but 0.93% or so of the library. Rule as the data show it, unless noted: active = activity change below about -65%; inconclusive = mostly about -30% to -63%; inactive = weaker than that. % is scaled to controls: 0 for no effect and ±100 for the full control effect.

SMILES | CtBP-E1A inh | MBNL1 CUG block | Six1-Eya2 inh | PKM2 activator
Cc1ccc(C(=O)Oc2ccc(C(=O)COC(=O)C3CC(=O)N(Cc4ccco4)C3)cc2)cc1 (configuration not stated) | ? | 2.6% | -84.9* | 21.3%
CCCc1nc2ccc(C)cn2c1Cc1ccc(OC)cc1C | -4.5 | nt | 9.0 | nt
O=c1cc(CSc2ccc(Cl)cc2)nc(-c2ccccn2)[nH]1 | nt | 0.1% | -93.2* | nt
COc1ccc2c(c1)c1ncn(Cc3ccc(F)cc3)c(=O)c1n2C | -1.8 | 18.6% | -8.5 | 1.9%
COC(=O)C1=C(C(=O)OC)[C@@H]2N(C)c3ccc(OC)cc3[C@@]23C[C@@H](C(=O)OC)N(C(C)=O)C3=N1 | nt | nt | nt | -6.3%[11.5 µM]
CCCCc1cc2c(cn1)C(=O)C(C)(OC(C)=O)C(=O)C2 (configuration not stated) | nt | nt | nt | -0.2%[11.5 µM]
CCCCNC(=O)c1nc(C2CCNCC2)oc1-c1cccc(C(F)(F)F)c1 | 2.6 | nt | -12.0 | nt
CCCCc1nc2c(c3c1C[C@H](C)OC3)CN(S(=O)(=O)CCCC)CC2 | nt | nt | nt | -10.6%[11.5 µM]
CCCCn1c(C)cc2c(c1=O)C1O[C@](c3ccc(OC)cc3)(Cc3cc(OC)c(OC)cc31)O2 | nt | -0.7%[11.5 µM] | nt | 1.2%[11.5 µM]
Clc1ccc(N2O[C@H]3C=C[C@@H]2C3)nc1 | -7.9 | nt | -4.0 | nt
C/C(CCc1oc2c(Br)cc(Br)cc2c1-c1ccc(C)o1)=N\O | 6.4 | ? | -18.5 | 15.8µM*
Cc1ccc(/C=C2/NC(=O)N(Cc3ccccc3F)C2=O)o1 | -7.4 | 7.6% | -4.1 | 3.55µM*
O=C(Nc1nc(-c2ccccn2)cs1)c1ccccc1-n1cnnn1 | -98.1* | nt | -90.6* | -1.5%
O=C(CNCc1ccncc1)Nc1cc(S(=O)(=O)N2CCCCC2)ccc1Cl | nt | nt | -0.9 | -1.4%
CC(=NNC(=O)c1ccncc1)c1ccc(O)cc1O | -75.8* | nt | ? | nt
Cc1c(CCC(=O)NCC(=O)O)c(=O)oc2cc3occ(-c4ccccc4)c3cc12 | -25.5 | 0.6% | ? | nt
O=C(COc1ccc(F)cc1)Nc1nc(-c2ccccn2)cs1 | ? | nt | -84.2* | nt
CCCCN(C(C)=O)c1c(CC)nc2ccc(C(=O)NCCOc3ccc(OC)cc3)cn12 | -1.5 | nt | 0.1 | nt
CC(=NNC(=O)c1ccccc1N)c1ccccc1O | -26.6 | nt | -21.4 | nt
c1ccc(CN2CCN(CCCNc3ccc4nnc(-c5ccccc5)n4n3)CC2)cc1 | -27.3 | 0.0% | -69.1* | -8.8%
COC1=C(Nc2ccc(OC)cc2)C(=O)c2ccccc2C1=O | 12.3 | ? | -75.3* | -23.5%
Cn1c(OCc2cccnc2)nc2c1c(=O)n(Cc1ccc(Br)cc1)c(=O)n2C | -1.9 | -3.9% | -4.0 | 20µM*
COC(=O)[C@@]1(Cc2ccccc2)[C@H]2c3cc(C(=O)N4CCCC4)[nH]c3C[C@H]2CN1C(=O)c1ccccc1 | nt | nt | nt | -1.7%
CCc1nnc(N/N=C/c2cc(Br)c(O)cc2O)n1N | -91.1* | ? | -80.0* | 1.4%[11.5 µM]
CNC(=S)N=Nc1c(O)[nH]c2ccccc12 | -69.1* | ? | -69.7* | -0.9%
CCOC(=O)[C@]12Cc3c(cc(OC)c(OC)c3OC)[C@H]1N(Cc1ccccc1)C(=O)c1cc(OC)ccc12 | -3.6 | nt | -7.5 | nt
C[C@@H](C(=O)Nc1nc(-c2ccccn2)cs1)N1C(=O)C2CCCCC2C1=O (some centres not stated) | -89.6* | 6.9% | -90.4* | -13.1%
Cc1cc(C)n(CC(=O)N/N=C/c2ccc([N+](=O)[O-])s2)n1 | -12.4 | ? | -16.2 | -0.5%
NC(c1ccccc1)c1csc(Nc2ccc(C(=O)NCCCO)cn2)n1 (configuration not stated) | -84.8* | nt | -82.6* | nt
